Binding signal data for one sequence are collected here from PMC7862700, “An all-to-all approach to the identification of sequence-specific readers for epigenetic DNA modifications on cytosine”.

Common to all, as to assay: DAPPL (digital affinity profiling via proximity ligation, sequencing); 10 mM Tris-HCl pH 7.5, 50 mM NaCl, 1 mM DTT, 4% glycerol, room temperature, 30 min; GST-TFs on glutathione beads, 16-mer random dsDNA library, 0.1% formaldehyde crosslink after washing; high values mean tight binding
One experiment addresses T1, FEV (Homo sapiens, UniProt Q99581 1-238).
T1 sequence: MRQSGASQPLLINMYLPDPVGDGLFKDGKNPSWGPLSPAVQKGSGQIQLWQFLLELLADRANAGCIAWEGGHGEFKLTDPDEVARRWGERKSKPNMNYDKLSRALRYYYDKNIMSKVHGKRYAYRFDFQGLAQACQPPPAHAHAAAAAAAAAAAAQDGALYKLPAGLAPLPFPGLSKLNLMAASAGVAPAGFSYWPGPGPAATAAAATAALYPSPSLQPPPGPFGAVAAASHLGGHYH
To be noted: protein: recombinant; tags: N-terminal GST; dsDNA, one strand shown. The method, boiled down: (§1)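 In yeast, human transcription factors were expressed with a GST fusion, then pulled down on glutathione beads and given DNA barcodes. Pooled with a tag-only sample, they were exposed to 200 nmole of a 16-mer random double-stranded DNA library (Tris/NaCl/DTT/glycerol buffer, room temperature, 30 min), washed, crosslinked with 0.1% formaldehyde, proximity-ligated using BsaI/T4 ligase for 1 h at 37 °C, PCR-amplified and read on an Illumina NextSeq500. Each hexamer's frequency of reads for a factor, divided by the matching frequency for the tag-only sample, gives the binding signal.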

A further experiment deals with ETV5 (Homo sapiens, UniProt P41161 1-510). To be noted: protein: recombinant; tags: N-terminal GST; dsDNA, one strand shown. The procedure, abridged: as §1
For another experiment, the target named is HSF1 (Homo sapiens, UniProt Q00613 1-529). As to conditions: protein: recombinant; tags: N-terminal GST; chain copies: 3; dsDNA, one strand shown. The method, boiled down:
as §1

Another experiment deals with T2, SPIC (Homo sapiens, UniProt Q8N5J4 1-248).
T2 sequence: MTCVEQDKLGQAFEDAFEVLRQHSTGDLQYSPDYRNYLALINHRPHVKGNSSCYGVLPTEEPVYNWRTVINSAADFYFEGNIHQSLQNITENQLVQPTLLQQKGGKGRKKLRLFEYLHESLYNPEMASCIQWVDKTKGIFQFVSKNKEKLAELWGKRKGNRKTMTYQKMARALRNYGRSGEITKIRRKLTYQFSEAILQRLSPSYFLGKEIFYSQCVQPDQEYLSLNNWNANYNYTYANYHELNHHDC
To be noted: protein: recombinant; tags: N-terminal GST; dsDNA, one strand shown. The method, boiled down:
as §1

A further experiment addresses ELF4 (Homo sapiens, UniProt Q99607 1-663). As to conditions: protein: recombinant; tags: N-terminal GST; dsDNA, one strand shown. The method, boiled down: as §1
A further experiment has as its target T3, ELK4 (Homo sapiens, UniProt P28324-2 1-405).
T3 sequence: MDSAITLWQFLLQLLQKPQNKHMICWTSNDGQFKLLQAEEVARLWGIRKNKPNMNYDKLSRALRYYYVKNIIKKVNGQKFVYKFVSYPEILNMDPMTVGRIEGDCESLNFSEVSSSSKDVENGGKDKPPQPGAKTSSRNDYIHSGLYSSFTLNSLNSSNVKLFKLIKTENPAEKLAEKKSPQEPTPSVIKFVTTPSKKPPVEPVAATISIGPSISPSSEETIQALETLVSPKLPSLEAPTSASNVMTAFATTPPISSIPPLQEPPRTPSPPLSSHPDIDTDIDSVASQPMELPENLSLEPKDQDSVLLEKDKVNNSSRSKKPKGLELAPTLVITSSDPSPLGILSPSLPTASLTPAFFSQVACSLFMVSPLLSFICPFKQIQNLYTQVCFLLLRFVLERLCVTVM
As to conditions: protein: recombinant; tags: N-terminal GST; dsDNA, one strand shown. The procedure, abridged:
as §1

For the next experiment, the target named is T4, ETV2 (Homo sapiens, UniProt O00321 1-342).
T4 sequence: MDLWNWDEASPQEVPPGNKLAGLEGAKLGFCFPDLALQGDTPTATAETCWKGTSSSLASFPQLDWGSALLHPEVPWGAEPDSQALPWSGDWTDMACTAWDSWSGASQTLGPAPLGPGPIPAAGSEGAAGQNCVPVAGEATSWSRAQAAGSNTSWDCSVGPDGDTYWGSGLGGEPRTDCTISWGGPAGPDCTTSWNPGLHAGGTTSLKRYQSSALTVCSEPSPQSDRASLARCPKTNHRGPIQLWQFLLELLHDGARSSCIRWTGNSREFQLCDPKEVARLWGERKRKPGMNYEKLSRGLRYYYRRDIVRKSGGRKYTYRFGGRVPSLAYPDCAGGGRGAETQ
To be noted: protein: recombinant; tags: N-terminal GST; dsDNA, one strand shown. The procedure, abridged:
as §1

Another experiment concerns the target T5, ELF3 (Homo sapiens, UniProt P78545 1-371).
T5 sequence: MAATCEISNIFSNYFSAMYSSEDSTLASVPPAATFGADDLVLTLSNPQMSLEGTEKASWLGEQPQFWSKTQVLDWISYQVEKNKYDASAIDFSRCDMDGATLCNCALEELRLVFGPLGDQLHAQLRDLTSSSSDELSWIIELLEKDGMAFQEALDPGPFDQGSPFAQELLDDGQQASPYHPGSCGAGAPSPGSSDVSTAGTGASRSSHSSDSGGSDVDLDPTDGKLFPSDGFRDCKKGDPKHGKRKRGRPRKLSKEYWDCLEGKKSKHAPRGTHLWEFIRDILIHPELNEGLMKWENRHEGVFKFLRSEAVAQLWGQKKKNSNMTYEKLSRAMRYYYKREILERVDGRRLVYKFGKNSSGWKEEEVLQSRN
To be noted: protein: recombinant; tags: N-terminal GST; dsDNA, one strand shown. The method, boiled down:
as §1

The target of a further experiment is CRX (Homo sapiens, UniProt O43186 1-299). To be noted: protein: recombinant; tags: N-terminal GST; dsDNA, one strand shown. The procedure, abridged: as §1
Another experiment has as its target ETV1 (Homo sapiens, UniProt P50549 1-477). To be noted: protein: recombinant; tags: N-terminal GST; dsDNA, one strand shown. The method, boiled down:
as §1

Chain of CRX (O43186 whole entry): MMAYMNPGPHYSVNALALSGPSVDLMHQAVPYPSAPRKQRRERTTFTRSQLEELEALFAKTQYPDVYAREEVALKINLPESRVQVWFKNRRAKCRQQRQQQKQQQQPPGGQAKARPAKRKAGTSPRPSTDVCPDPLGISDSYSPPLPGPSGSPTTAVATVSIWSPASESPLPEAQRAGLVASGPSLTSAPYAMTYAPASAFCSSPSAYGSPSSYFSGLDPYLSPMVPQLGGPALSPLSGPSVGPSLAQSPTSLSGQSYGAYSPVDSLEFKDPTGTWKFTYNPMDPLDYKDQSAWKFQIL
Chain of HSF1 (Q00613 whole entry): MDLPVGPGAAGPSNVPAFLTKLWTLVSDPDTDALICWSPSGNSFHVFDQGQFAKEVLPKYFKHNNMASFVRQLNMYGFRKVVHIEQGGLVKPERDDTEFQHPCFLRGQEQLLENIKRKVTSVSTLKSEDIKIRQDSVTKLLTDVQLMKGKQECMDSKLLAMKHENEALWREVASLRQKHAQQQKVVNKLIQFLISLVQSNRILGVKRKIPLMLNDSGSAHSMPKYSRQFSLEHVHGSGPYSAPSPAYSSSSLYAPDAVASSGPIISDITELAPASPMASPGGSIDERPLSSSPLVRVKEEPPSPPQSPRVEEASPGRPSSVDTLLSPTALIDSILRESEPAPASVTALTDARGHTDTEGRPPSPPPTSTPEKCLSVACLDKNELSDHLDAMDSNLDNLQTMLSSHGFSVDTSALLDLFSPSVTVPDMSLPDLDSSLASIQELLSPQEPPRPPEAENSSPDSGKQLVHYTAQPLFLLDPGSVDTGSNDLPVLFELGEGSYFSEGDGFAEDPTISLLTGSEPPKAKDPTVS
Chain of ETV1 (P50549 whole entry): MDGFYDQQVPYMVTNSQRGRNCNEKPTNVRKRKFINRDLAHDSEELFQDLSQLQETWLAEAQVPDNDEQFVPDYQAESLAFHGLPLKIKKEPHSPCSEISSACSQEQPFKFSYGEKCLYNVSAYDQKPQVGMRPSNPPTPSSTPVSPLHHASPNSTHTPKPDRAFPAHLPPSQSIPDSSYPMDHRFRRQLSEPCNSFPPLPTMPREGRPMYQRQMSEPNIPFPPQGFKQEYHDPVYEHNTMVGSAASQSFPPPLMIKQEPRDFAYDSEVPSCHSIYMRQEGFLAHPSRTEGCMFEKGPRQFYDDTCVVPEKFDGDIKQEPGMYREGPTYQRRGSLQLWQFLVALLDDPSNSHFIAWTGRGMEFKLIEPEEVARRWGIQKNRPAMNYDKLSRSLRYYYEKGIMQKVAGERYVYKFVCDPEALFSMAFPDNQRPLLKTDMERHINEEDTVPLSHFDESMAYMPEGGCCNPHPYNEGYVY
Chain of ETV5 (P41161 whole entry): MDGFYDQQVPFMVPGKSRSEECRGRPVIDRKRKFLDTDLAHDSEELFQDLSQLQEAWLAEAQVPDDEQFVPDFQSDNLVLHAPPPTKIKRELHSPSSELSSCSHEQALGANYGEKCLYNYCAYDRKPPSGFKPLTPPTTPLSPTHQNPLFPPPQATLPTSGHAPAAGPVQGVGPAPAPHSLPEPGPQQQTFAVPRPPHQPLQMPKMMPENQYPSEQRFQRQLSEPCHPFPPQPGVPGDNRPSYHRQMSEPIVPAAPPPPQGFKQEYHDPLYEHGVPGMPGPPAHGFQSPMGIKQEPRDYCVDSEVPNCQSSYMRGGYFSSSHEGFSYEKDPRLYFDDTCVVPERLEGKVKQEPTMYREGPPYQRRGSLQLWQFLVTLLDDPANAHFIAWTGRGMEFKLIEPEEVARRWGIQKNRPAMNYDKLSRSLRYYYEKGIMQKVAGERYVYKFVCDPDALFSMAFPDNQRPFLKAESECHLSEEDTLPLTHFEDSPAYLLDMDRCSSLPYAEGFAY
Chain of ELF4 (Q99607 whole entry): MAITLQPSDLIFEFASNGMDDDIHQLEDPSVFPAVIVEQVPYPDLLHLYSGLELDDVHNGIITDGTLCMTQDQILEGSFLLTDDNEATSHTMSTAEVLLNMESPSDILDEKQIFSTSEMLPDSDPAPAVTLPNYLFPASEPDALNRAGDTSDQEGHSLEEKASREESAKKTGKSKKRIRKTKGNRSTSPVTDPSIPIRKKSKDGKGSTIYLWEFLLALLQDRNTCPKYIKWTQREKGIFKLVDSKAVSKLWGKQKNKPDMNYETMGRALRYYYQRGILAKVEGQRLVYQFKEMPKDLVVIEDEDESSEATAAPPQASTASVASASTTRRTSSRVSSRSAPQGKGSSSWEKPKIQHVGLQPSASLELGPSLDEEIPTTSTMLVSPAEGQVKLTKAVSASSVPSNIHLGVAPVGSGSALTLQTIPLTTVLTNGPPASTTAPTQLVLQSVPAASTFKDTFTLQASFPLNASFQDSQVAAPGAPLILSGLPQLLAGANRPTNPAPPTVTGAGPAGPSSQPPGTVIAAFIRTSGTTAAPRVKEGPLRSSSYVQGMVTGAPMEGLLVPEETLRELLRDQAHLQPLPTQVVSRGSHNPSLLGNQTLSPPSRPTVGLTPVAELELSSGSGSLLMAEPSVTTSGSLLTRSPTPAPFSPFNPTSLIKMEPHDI

As to TATGCG, the binding signal in the experiment with FEV was 1.26 fold enrichment (6-mer frequency, TF over GST control); in the experiment with ETV5, 1.29 fold enrichment (6-mer frequency, TF over GST control); with HSF1 it was 1.23 fold enrichment (6-mer frequency, TF over GST control); with SPIC it was 1.63 fold enrichment (6-mer frequency, TF over GST control); in the experiment with ELF4, 1.35 fold enrichment (6-mer frequency, TF over GST control); with ELK4, 1.44 fold enrichment (6-mer frequency, TF over GST control). Moreover, the binding signal in the experiment with ETV2 was 1.45 fold enrichment (6-mer frequency, TF over GST control); with ELF3, 1.19 fold enrichment (6-mer frequency, TF over GST control); with CRX it was 1.4 fold enrichment (6-mer frequency, TF over GST control); in the experiment with ETV1 it was 1.35 fold enrichment (6-mer frequency, TF over GST control).
